According to PubChem BioAssay (NCI):
About 79,000 compounds went through this panel and 15% of them were active in at least one assay; those are over-represented in the sample as a whole. No stated cut-off is given here; in the data, active means growth inhibition above about 70%; inactive means the rest.

Legend:
[1] = NCI Yeast Anticancer Drug Screen. Data for the rad50 strain (AID 155);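 further: 0% = growth of vehicle-only cultures of the same strain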; settings: S. cerevisiae rad50 strain growth inhibition; at 50.0 µM; active compounds read high
How it was run: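 Readout: growth inhibition relative to vehicle-treated cultures. Compound exposure was carried out in a genetically defined yeast strain deficient in DNA damage repair.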

[2] = NCI Yeast Anticancer Drug Screen. Data for the mec2-1 strain (AID 157); settings: S. cerevisiae mec2-1 strain, at 50.0 µM, active compounds read high
How it was run: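 Using mec2-1 yeast: add compound, measure growth, express inhibition versus vehicle-treated cultures.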

[3] = NCI Yeast Anticancer Drug Screen. Data for the sgs1 mgt1 strain (AID 161);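 further: 0% = growth of cultures given vehicle only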; settings: S. cerevisiae sgs1 mgt1 strain, at 50.0 µM, active compounds read high
How it was run: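 Growth of a repair-deficient yeast mutant was monitored after compound treatment and expressed as inhibition relative to vehicle-treated cultures.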

[4] = NCI Yeast Anticancer Drug Screen. Data for the cln2 rad14 strain (AID 165);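 further: 0% = growth equal to vehicle treated cultures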; settings: S. cerevisiae cln2 rad14 strain, at 50.0 µM, active compounds read high
How it was run: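 Yeast strain cln2 rad14, bearing defects in cell cycle control and DNA repair, serves as the test system; values reflect growth inhibition compared with vehicle.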

[5] = NCI Yeast Anticancer Drug Screen. Data for the bub3 strain (AID 167); settings: S. cerevisiae bub3 mutant strain, at 50.0 µM, active compounds read high
How it was run: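 Readout: yeast growth inhibition, expressed relative to vehicle-only wells. The test organism is a mutant strain from a panel with lesions in DNA repair or checkpoint genes.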

[6] = NCI Yeast Anticancer Drug Screen. Data for the mlh1 rad18 strain (AID 175); settings: S. cerevisiae mlh1 rad18 strain growth inhibition; at 50.0 µM; active compounds read high
How it was run: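 Steps: expose repair-defective yeast to compound; measure growth; express inhibition against vehicle-treated controls.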

Measured: growth inhibition

COc1ccc2c3c1OC1C(OC)(OC)C=C[C@@]4(Br)[C@@H](C2)N(CC2CC2)CC[C@]314 (stereo partly specified)
inactive: [1] 34.1% | [2] 5.6% | [3] -35.1% | [4] -8.55% | [5] -9.9% | [6] -44.6%

CCN(CC)CC(O)c1ccc(Br)cc1 (stereo unspecified)
inactive: [1] 0.85% | [2] -20.1% | [3] -0.25% | [4] -3.55% | [5] 2.65% | [6] 5.7%

O=S(=O)(c1ccccc1)c1ccccc1
inactive: [1] -2.9% | [2] 1.55% | [3] 1.6% | [4] -8.05% | [5] 0.1% | [6] -37.9%

Oc1ccc(CC2NCCc3cc(O)c(O)cc32)cc1O (stereo unspecified)
inactive: [1] 17.5% | [2] -4.15% | [3] 26.3% | [4] 24.3% | [5] 26.4% | [6] 23.1%

O=P(Oc1ccccc1)(N1CCCC1)N1CCCC1
inactive: [1] 27.9% | [2] 18.4% | [3] 11.9% | [4] 18.1% | [5] 36.5% | [6] 8.15%

C[N+]1(C)C2CCC1CC(OC(=O)C(CO)c1ccccc1)C2 (stereo unspecified)
inactive: [1] 18.7% | [2] -21.6% | [3] -6% | [4] -28.4% | [5] -51.5% | [6] -5.95%

CCOC(=O)/C=C1/C=C(C)CC(C)(C)C1 (tested in a mixture with another compound)
inactive: [1] -0.3% | [2] -58.7% | [3] -9.1% | [4] -40.5% | [5] 19% | [6] 1.7%

NC1CC=C(COC(=O)C(O)(c2ccccc2)C2CC2)CC1 (stereo unspecified)
inactive: [1] -12.9% | [2] -14.7% | [3] -23.6% | [4] 3.65% | [5] -7.4% | [6] -31.4%

COC(=O)CCSP(=S)(Oc1ccccc1)Oc1ccccc1
inactive: [1] -0.2% | [2] 7.85% | [3] 12.3% | [4] 4.25% | [5] 36.5% | [6] 9.1%

CCCCCCCCCCNP(=O)(Oc1ccccc1)Oc1ccccc1
inactive: [1] -21.8% | [2] 4.05% | [3] -16.4% | [4] -24.5% | [5] -4.75% | [6] -23.9%

O=C(Nc1ccccc1)c1ccc([As](c2ccc(C(=O)Nc3ccccc3)cc2)c2ccc(C(=O)Nc3ccccc3)cc2)cc1
inactive: [1] -8.9% | [2] -7% | [3] -4.85% | [4] -23.9% | [5] -19.2% | [6] -33.5%

Cc1cccc(NC(N)=S)c1
inactive: [1] 11.6% | [2] 1.55% | [3] 5.65% | [4] -4.35% | [5] -8.15% | [6] 8.35%

O=S(=O)(O)c1ccc(Cl)cc1
inactive: [1] -0.45% | [2] -3.2% | [3] -1.15% | [4] 23.1% | [5] 0.3% | [6] 9.1%

O=[N+]([O-])c1cccc2ncccc12
inactive: [1] -2.95% | [2] -14.4% | [3] 18.4% | [4] -6.55% | [5] 17.7% | [6] 9.3%

CCOP(=O)(CC#N)OCC
inactive: [1] -6.85% | [2] -11.7% | [3] -7.05% | [4] -6.4% | [5] 2.7% | [6] 0%

CC(=O)[O-].CC(=O)[O-].O=C(N/N=C/c1cc(Cl)cc(Cl)c1O)c1ccncc1.[Cu+2]
inactive: [1] 2.55% | [2] 2.75% | [3] 10.7% | [4] 51.1% | [5] -4.05% | [6] 9.85%

O=C(C[n+]1ccccc1)C1CCCC2CC3CCCCC3CC21 (stereo unspecified)
inactive: [1] 1.9% | [2] 18.3% | [3] 29.9% | [4] 13.8% | [5] 22.1% | [6] 37.6%

NC(c1ccccc1)P(=O)(O)O (stereo unspecified)
inactive: [1] -12.7% | [2] -20.4% | [3] -29.9% | [4] 5.85% | [5] -8.75% | [6] -33.3%

CCCCCCNC(=O)CBr
inactive: [1] 34.6% | [2] 4.55% | [3] 14.6% | [4] 3.4% | [5] 16.8% | [6] 30%

NC1Cc2cc(O)ccc2C1=O (stereo unspecified)
inactive: [1] -5.95% | [2] 22.2% | [3] -3.35% | [4] 20.2% | [5] 22.8% | [6] 0.7%

c1cc2c(cc1[C@@H]1OC[C@@H]3[C@H]1CO[C@H]3c1ccc3c(c1)OCO3)OCO2
inactive: [1] 14.1% | [2] 12.8% | [3] 47.2% | [4] 12.2% | [5] 65.5% | [6] 6.15%
